Laboratory results published in PubChem BioAssay AID1159580 (chemical genetic matrix, 2015).
Hit rate of the full screen: of about 5,500 compounds, about 2,000 (36%) were called active. Roughly 18% stayed inconclusive and do not appear here. Cut-off read from the data, not from the text of the source: active = normalized growth mostly below about 0.91 (no sharp cut-off); inconclusive = no clear call, values can overlap the other calls; inactive = mostly above about 0.92. The list shows a part of the results.

Test: chemical genetic growth profiling, strain panel (AID 1159580);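 note: tested at 20 µM; growth read once vehicle control cultures reached saturation at 30 °C; 1 = growth at the plate median or of vehicle wells; lower values mean less growth of the strain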
Details: growth OD

Measured: normalized growth

CCCC(C)C1(CC)C(=O)NC(=O)NC1=O (configuration not stated)
inactive: S. cerevisiae deletion strains, locus YJR075W, strain HOC1, active compounds read low 1.04 | S. cerevisiae deletion strains, locus YKL009W, strain mrt4, active compounds read low 1.03 | S. cerevisiae deletion strains, locus YKL068W, active compounds read low 1.01 | S. cerevisiae deletion strains, locus YKL085W, strain MDH1 (second series), active compounds read low 1.02 | S. cerevisiae deletion strains, locus YKL085W, strain MDH1, active compounds read low 1.02 | S. cerevisiae deletion strains, locus YKL160W, strain elf1, active compounds read low 1 | S. cerevisiae deletion strains, locus YKL190W, strain CNB1, active compounds read low 1.02 | S. cerevisiae deletion strains, locus YKR001C, strain vps1, active compounds read low 1.03 | S. cerevisiae deletion strains, locus YKR026C, strain gcn3, active compounds read low 0.998 | S. cerevisiae deletion strains, locus YKR091W, strain srl3, active compounds read low 1 | S. cerevisiae deletion strains, locus YLL001W, strain dnm1, active compounds read low 0.994 | S. cerevisiae deletion strains, locus YLL026W, active compounds read low 1 | S. cerevisiae deletion strains, locus YLL041C, strain sdh2, active compounds read low 1 | S. cerevisiae deletion strains, locus YLR027C, strain aat2, active compounds read low 0.998 | S. cerevisiae deletion strains, locus YLR039C, strain RIC1, active compounds read low 1.1 | S. cerevisiae deletion strains, locus YLR058C, strain SHM2, active compounds read low 1.01 | S. cerevisiae deletion strains, locus YLR102C, strain apc9, active compounds read low 1.02 | S. cerevisiae deletion strains, locus YLR113W, strain HOG1, active compounds read low 0.985 | S. cerevisiae deletion strains, locus YLR221C, strain rsa3, active compounds read low 1 | S. cerevisiae deletion strains, locus YLR258W, strain gsy2, active compounds read low 1 | S. cerevisiae deletion strains, locus YLR262C, strain YPT6 (second series), active compounds read low 1.02 | S. cerevisiae deletion strains, locus YLR262C, strain YPT6, active compounds read low 1.11 | S. cerevisiae deletion strains, locus YLR268W, strain sec22, active compounds read low 1.01 | S. cerevisiae deletion strains, locus YLR320W, strain mms22, active compounds read low 1.01 | S. cerevisiae deletion strains, locus YLR330W, strain CHS5, active compounds read low 1.01 | S. cerevisiae deletion strains, locus YLR342W, strain FKS1 (second series), active compounds read low 1.04 | S. cerevisiae deletion strains, locus YLR342W, strain FKS1, active compounds read low 1 | S. cerevisiae deletion strains, locus YLR357W, strain rsc2, active compounds read low 0.984 | S. cerevisiae deletion strains, locus YLR370C, strain arc18, active compounds read low 1 | S. cerevisiae deletion strains, locus YLR371W, strain rom2, active compounds read low 1.02 | S. cerevisiae deletion strains, locus YLR384C, strain iki3, active compounds read low 0.996 | S. cerevisiae deletion strains, locus YLR418C, strain cdc73, active compounds read low 1.05 | S. cerevisiae deletion strains, locus YML016C, strain PPZ1, active compounds read low 1.01 | S. cerevisiae deletion strains, locus YML032C, strain rad52, active compounds read low 1.02 | S. cerevisiae deletion strains, locus YML120C, strain ndi1, active compounds read low 1.02 | S. cerevisiae deletion strains, locus YML124C, strain tub3, active compounds read low 1.02 | S. cerevisiae deletion strains, locus YMR058W, strain fet3, active compounds read low 1.01 | S. cerevisiae deletion strains, locus YMR078C, strain ctf18, active compounds read low 1.02 | S. cerevisiae deletion strains, locus YMR125W, strain sto1, active compounds read low 0.996 | S. cerevisiae deletion strains, locus YMR129W, active compounds read low 0.997 | S. cerevisiae deletion strains, locus YMR205C, strain PFK2, active compounds read low 0.992 | S. cerevisiae deletion strains, locus YMR223W, strain ubp8, active compounds read low 1.04 | S. cerevisiae deletion strains, locus YMR231W, strain pep5, active compounds read low 1 | S. cerevisiae deletion strains, locus YMR263W, strain SAP30, active compounds read low 1.02 | S. cerevisiae deletion strains, locus YMR307W, strain GAS1, active compounds read low 1.12 | S. cerevisiae deletion strains, locus YNL067W, strain RPL9B, active compounds read low 1.01 | S. cerevisiae deletion strains, locus YNL071W, strain lat1, active compounds read low 1.01 | S. cerevisiae deletion strains, locus YNL128W, strain TEP1, active compounds read low 1.02 | S. cerevisiae deletion strains, locus YNL153C, strain GIM3, active compounds read low 1 | S. cerevisiae deletion strains, locus YNL183C, strain NPR1, active compounds read low 0.922 | S. cerevisiae deletion strains, locus YNL209W, strain ssb2, active compounds read low 1 | S. cerevisiae deletion strains, locus YNL233W, strain BNI4, active compounds read low 1.01 | S. cerevisiae deletion strains, locus YNL248C, strain rpa49, active compounds read low 1 | S. cerevisiae deletion strains, locus YNL250W, strain rad50, active compounds read low 1.02 | S. cerevisiae deletion strains, locus YNL271C, strain bni1, active compounds read low 1.03 | S. cerevisiae deletion strains, locus YNL298W, strain CLA4, active compounds read low 1.03 | S. cerevisiae deletion strains, locus YNL307C, strain MCK1, active compounds read low 1.03 | S. cerevisiae deletion strains, locus YNL322C, strain KRE1 (second series), active compounds read low 0.997 | S. cerevisiae deletion strains, locus YNL322C, strain KRE1, active compounds read low 1.01 | S. cerevisiae deletion strains, locus YNR049C, strain mso1, active compounds read low 0.998 | S. cerevisiae deletion strains, locus YNR052C, strain pop2, active compounds read low 1.02 | S. cerevisiae deletion strains, locus YOL006C, strain TOP1, active compounds read low 1.07 | S. cerevisiae deletion strains, locus YOL012C, strain htz1 1.23 | S. cerevisiae deletion strains, locus YOL147C, strain pex11, active compounds read low 1 | S. cerevisiae deletion strains, locus YOR001W, strain rrp6, active compounds read low 0.999 | S. cerevisiae deletion strains, locus YOR061W, strain CKA2, active compounds read low 1.02 | S. cerevisiae deletion strains, locus YOR069W, strain VPS5, active compounds read low 1.01 | S. cerevisiae deletion strains, locus YOR070C, strain gyp1, active compounds read low 1 | S. cerevisiae deletion strains, locus YOR080W, strain dia2, active compounds read low 0.998 | S. cerevisiae deletion strains, locus YOR083W, strain WHI5, active compounds read low 1.01 | S. cerevisiae deletion strains, locus YOR106W, strain vam3, active compounds read low 1.02 | S. cerevisiae deletion strains, locus YOR136W, strain idh2, active compounds read low 1.02 | S. cerevisiae deletion strains, locus YOR144C, strain elg1, active compounds read low 1.01 | S. cerevisiae deletion strains, locus YOR184W, strain ser1, active compounds read low 1.06 | S. cerevisiae deletion strains, locus YOR231W, strain MKK1, active compounds read low 0.996 | S. cerevisiae deletion strains, locus YOR265W, strain rbl2, active compounds read low 1 | S. cerevisiae deletion strains, locus YOR270C, strain vph1, active compounds read low 1.01 | S. cerevisiae deletion strains, locus YOR290C, strain snf2, active compounds read low 1.02 | S. cerevisiae deletion strains, locus YOR316C, strain cot1, active compounds read low 1.03 | S. cerevisiae deletion strains, locus YPL051W, strain arl3, active compounds read low 1.01 | S. cerevisiae deletion strains, locus YPL055C, strain LGE1, active compounds read low 1.04 | S. cerevisiae deletion strains, locus YPL078C, strain atp4, active compounds read low 0.999 | S. cerevisiae deletion strains, locus YPL106C, strain sse1, active compounds read low 0.996 | S. cerevisiae deletion strains, locus YPL240C, strain hsp82, active compounds read low 1.02 | S. cerevisiae deletion strains, locus YPL241C, strain CIN2, active compounds read low 1.01 | S. cerevisiae deletion strains, locus YPL256C, strain CLN2, active compounds read low 0.981 | S. cerevisiae deletion strains, locus YPR119W, strain clb2, active compounds read low 1.01 | S. cerevisiae deletion strains, locus YPR141C, strain kar3, active compounds read low 1.02 | S. cerevisiae deletion strains, locus YPR163C, strain tif3, active compounds read low 1.01 | S. cerevisiae deletion strains, locus YPR167C, strain met16, active compounds read low 1.02 | S. cerevisiae deletion strains, strain wtn01, active compounds read low 1.02 | S. cerevisiae strains, strain wild type, active compounds read low 1.01
